hERG WT inh = qHTS for Inhibitors of KCHN2 3.1: Wildtype qHTS | AID 720551, 2013 | U2OS, BacMam KCNH2, thallium flux FluxOr; active compounds read low | 0.37% of 340,000 active | activity change, % at 1.84 µM;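 active means maximum activity change below -70%; inconclusive means maximum activity change between -70% and -50%; inactive means maximum activity change above -50%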
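U2OS cells were transduced with wild-type KCNH2 virus (2.03 x 10^8 / mL) for 4 h at room temperature, then cultured overnight at 37 C. Thallium flux was read with FluxOr dye. Rate constants were normalized to DMSO controls.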
BCR signal inh = qHTS Assay to Find Inhibitors of Chronic Active B-Cell Receptor Signaling | ABC-DLBCL IkBa-CBG/CBR reporter, luminescence ratio, 4 h | Potency, µM (highest dose often 46.1 µM), usual class: inhibitors | 0.05% of 340,000 active | AID 493014, 2011; active means well fitted inhibition curve with a large enough effect in the signal ratio, with a control signal flat, not every such curve was filed as active; inconclusive means small, poorly fitted or top-dose-only effect, or effect the other way, or a change in a side signal; the % refers to the signal ratio
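Concentration-response series (up to 46 uM) were applied to TMD8 dual-reporter cells for 4 h at 37C with doxycycline. Green/red ratio, after filter-overlap correction, defined %Activity; red signal alone was normalised to basal cells and zero luminescence.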
LDHA block = qHTS assay for inhibitors of human lactate dehydrogenase; activity change, % (values are at about 110 or 230 µM); L-lactate dehydrogenase A chain (Homo sapiens), P00338; purified LDHA, NADH/diaphorase-resazurin fluorescence; active compounds read low; AID 1347041, 2019; 0.15% of 480,000 active; in the data active means activity change below about -30%; inconclusive means mostly about -25% to -30%
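Resorufin fluorescence (ex540/em590), read at 0 and 20 min after diaphorase/resazurin addition, reports the NADH left after a 5 min room-temperature reaction of 2 nM human LDH5 with 0.06 mM NADH and 0.2 mM pyruvate.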
ClpP mod = qHTS Assay for Activators of ClpP. ATP-dependent Clp protease proteolytic subunit (Bacillus subtilis (strain 168)), P80244. purified B. subtilis ClpP, FRET peptide cleavage, 20 min. Potency, µM (titrated, usually from 57.5 µM). 1.9% of 340,000 active. AID 651965, 2013; active means well fitted falling curve with a large enough effect; inconclusive means small, poorly fitted or top-dose-only effect; inactive means no such curve, though single readings can be large or run the other way; further: the source files actives as falling curves though it sought activators and does not explain the sign; nearly all actives have a fitted effect of over 65% in size
Target sequence (P80244 whole entry, looked up): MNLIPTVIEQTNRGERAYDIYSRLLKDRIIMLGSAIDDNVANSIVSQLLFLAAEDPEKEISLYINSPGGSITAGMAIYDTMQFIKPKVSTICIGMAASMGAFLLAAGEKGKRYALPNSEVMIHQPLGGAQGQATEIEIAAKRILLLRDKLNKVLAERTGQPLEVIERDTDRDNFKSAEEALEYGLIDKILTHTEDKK
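Purified B. subtilis ClpP, 10 microg/mL final in Tris/HCl pH8 with KCl, BSA, glycerol and Tween-20, cleaved an Abz/nitrotyrosine-quenched decapeptide. Fluorescence (ex 320, em 430) was read at 0 and 20 min at room temperature. Delta was normalized to 5.8 microM ADEP and DMSO/no-enzyme controls.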
KCNH2 3.1 inh = qHTS for Inhibitors of KCHN2 3.1: Mutant qHTS. Potassium voltage-gated channel subfamily H member 2, brain isoform KCNH2 3.1 (human). U2OS KCNH2 3.1, thallium flux FluxOr; active compounds read low. activity change, % (tested at about 1.8 µM). 0.95% of 340,000 active;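 active means maximum activity change below -70%; inconclusive means maximum activity change from -70% to -50%; inactive means maximum activity change above -50%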;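 further: thallium influx rate constant from kinetic fluorescence after stimulation buffer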
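Channel expression came from 3.1 mutant virus (1.77 x 10^8 /mL) applied to suspended U2OS cells for 4 h. Flux was tracked with FluxOr dye plus Red40 quencher, and kinetic rate constants normalized to controls.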
12-LOX inh = Primary qHTS assay for inhibitors of human arachidonate 12S-lipoxygenase (ALOX12): Round 2. 1.1% of 580,000 active. AID 1671190, 2021. purified 12hLO, xylenol orange hydroperoxide absorbance. Potency, µM (doses to about 108 µM), actives largely listed as inhibitors. Polyunsaturated fatty acid lipoxygenase ALOX12 (Homo sapiens), P18054; active means well fitted inhibition curve with a large enough effect; inconclusive means small, poorly fitted or top-dose-only effect, or another doubt; inactive means no such curve, though single readings can be large or run the other way
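Purified human 12hLO (150 nM final) in 25 mM Hepes, 0.01% Triton X-100, pH 7.0 was preincubated 15 min at room temperature with compound. Then 40 uM arachidonic acid was added, 30 min. Hydroperoxide was read by Fe-XO absorbance ratio 573/405 nm.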
Numbers stand for hits; i = inactive; ? = inconclusive; nt = no result given. An excerpt weighted towards active compounds, which were near 3% of everything screened.

SMILES	hERG WT inh	BCR signal inh	LDHA block	ClpP mod	KCNH2 3.1 inh	12-LOX inh
CCN1CCC(n2nccc2NC(=O)c2ccccc2Cl)CC1	i	nt	i	i	i	i
O=C1CNC(=S)N1CCc1ccc(O)c(O)c1	i	i	i	nt	i	?
O=C(CCCCCBr)N1CCC(CC2CC(c3cccc(Br)c3)=NO2)(C(=O)NCC2CCCCC2)CC1 (stereo not given)	i	?	i	i	i	?
CC[C@@H](C)[C@H](NC(=O)OCc1ccccc1)c1nnc([C@@H](NC(=O)OCc2ccccc2)[C@@H](C)CC)o1	i	i	i	i	-86	i
Cc1ccccc1C(=O)Nc1ccnn1C1CCN(Cc2ccccn2)CC1	i	i	i	i	i	i
c1ccc2c(N3CCCCC3)nc(N3CCCCC3)nc2c1	i	i	i	i	i	i
CN(CC1CCN(CCc2cccc(C(F)(F)F)c2)CC1)C(=O)c1ccccc1	i	i	i	i	i	i
O=S(=O)(Nc1cccc2cccnc12)c1ccc(F)c(F)c1F	nt	nt	i	nt	nt	i
CC(C)Cc1cc(-c2ccco2)c(C#N)c(N)n1	i	?	i	3.16µM	i	nt
C=CCn1cc(CN2CCC(C(=O)Nc3cccc(-c4cccc(Cl)c4)c3)CC2)c(C)n1	-99	?	i	i	-93	i
COCCNC(=O)COc1ncnc2scc(-c3ccc(F)cc3)c12	i	i	i	i	-112	i
Cc1cccc(NC(=S)NN=C2CCCC2)c1	nt	nt	i	nt	nt	14µM
Cc1nc2ccccc2nc1CN1C(=O)C2CCCN2C1=O (stereo not given)	nt	nt	i	nt	nt	i
COc1ccc(S(=O)(=O)N/N=C\c2ccc([N+](=O)[O-])o2)c(OC)c1	i	i	i	i	i	?
COC(=O)Cc1c(C)c2ccc(O)cc2oc1=O	nt	nt	-30	nt	nt	i
O=C(NN=Cc1ccc(F)cc1)c1cccc(S(=O)(=O)N2CCCC2)c1	i	i	i	i	i	16µM
CSc1ccc(-c2nc3c(C)cccn3c2Nc2ccc3c(c2)OCCO3)cc1	nt	nt	i	i	nt	1.41µM
CC(C)c1ccc(/C=C2\SC(=S)N(CCC(=O)NCCCn3ccnc3)C2=O)cc1	i	?	i	i	-77	i
C/C(=C\C(=S)Nc1ccccc1)Nc1ccc2ccccc2c1	i	?	i	35µM	i	?
Cc1ccc(N/N=C/c2ccc(C)s2)cc1	nt	nt	i	nt	nt	56µM
CN1CCN(c2ccc3c(c2)C2CC3CCN2C(=O)OCc2ccccc2)CC1 (stereo not given)	i	nt	i	i	i	?
O=C(NC(=S)Nc1cccc(CO)c1)c1ccc(-c2ccccc2)cc1	i	?	i	i	i	?
Cc1cccc(OCCSc2nc3ccc(NC(=O)c4cccs4)cc3s2)c1	nt	nt	i	20µM	nt	i
CCCc1nnc2sc(-c3ccc4c(c3)OCO4)nn12	nt	nt	i	nt	nt	?
Cc1ccc2cc(CN(Cc3ccc4c(c3)OCO4)Cc3nnnn3Cc3ccco3)c(=O)[nH]c2c1	i	?	i	i	i	i
CC(NC(=O)c1cc(-c2ccco2)nc2ccccc12)c1ccccc1 (stereo not given)	nt	nt	i	nt	nt	45µM
CC(=O)OC[C@H]1O[C@@H](Sc2cccc3cccnc23)[C@H](OC(C)=O)[C@@H](OC(C)=O)[C@@H]1OC(C)=O	i	i	i	14µM	i	i
CCCCn1nc(C(=O)N(C)Cc2nc3ccccc3c(=O)[nH]2)c2ccccc2c1=O	i	nt	i	i	-75	i
O=C(NC(=S)Nn1cnnc1)c1ccccc1	i	i	i	i	i	35µM
O=C(NCCc1ccccc1)C(c1ccccc1)N(C(=O)c1csnn1)C1CC1 (stereo not given)	i	i	i	nt	i	i
